The values that follow come from PubChem BioAssay.

The subject of assay [1] is Human papillomavirus type 1a protein E7 (residues 44-93). Put plainly: small molecules binding HPV E7 44-93 – biochemical, small-molecule microarray, residues 44-93, 635 nm fluorescence, primary screen (AID 1108).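 Further: E7 fragment applied at 1 µg/mL in TBST for 1 h at 4 C; score combines spot fluorescence with its signal to noise ratio.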 The conditions noted are these: fluorescence 635 nm, higher = more signal.
A short description of assay [2]: hepatitis C replication reporter changes, two-sided – Huh7 cells, luciferase reporter, HCV replication inhibitor project, primary screen (AID 1109).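 Further: huh7 hepatoma cells harbouring a luciferase neomycin HCV replicon reporter; luciferase luminescence as measure of HCV replicon replication; test concentration not given here.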 As to conditions: Huh7 HCV replicon luciferase reporter, 48 h; higher = more signal. (In general: Reporter assays use an easily measured gene product as a stand-in for the process of interest.)
For assay [3], the target named is Left-right determination factor 2 (Homo sapiens) (UniProt O00292). In words: small molecules binding LEFTY2 protein – biochemical, small-molecule microarray, 635 nm fluorescence scan, primary screen (AID 1110). The conditions noted are these: higher = more signal.
Chain of Left-right determination factor 2 (Homo sapiens) (O00292 whole entry, looked up): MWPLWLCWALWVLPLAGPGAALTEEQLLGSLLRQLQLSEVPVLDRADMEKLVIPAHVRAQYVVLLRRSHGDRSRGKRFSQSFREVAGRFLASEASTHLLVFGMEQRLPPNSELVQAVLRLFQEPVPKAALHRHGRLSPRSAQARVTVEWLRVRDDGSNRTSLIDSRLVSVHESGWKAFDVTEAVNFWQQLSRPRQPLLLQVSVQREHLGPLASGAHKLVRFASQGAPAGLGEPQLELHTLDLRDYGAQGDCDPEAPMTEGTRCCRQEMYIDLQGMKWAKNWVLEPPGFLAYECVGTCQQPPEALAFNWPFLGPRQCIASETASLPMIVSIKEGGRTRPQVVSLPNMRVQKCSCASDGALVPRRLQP
For assay [4], the target named is Calmodulin-1 (Homo sapiens) (UniProt P0DP23). Put plainly: small molecules binding calmodulin-1 with EGTA – biochemical, small-molecule microarray, Cy5-labelled CALM1, profiling panel (AID 1111).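 Further: labelled calmodulin applied in Tris saline Tween buffer holding calcium plus EGTA and DTT.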 As to conditions: Cy5-CALM1 binding fluorescence, higher = more signal.
Assay [5] shares this target. In words: small molecules binding Ca-loaded calmodulin-1 – biochemical, small-molecule microarray, Cy5-labelled CALM1, plus calcium, artefact control for SMM control-protein annotation, profiling panel (AID 1112).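 Further: score merges spot fluorescence with signal to noise from triplicate slides.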 The conditions noted are these: Cy5-CALM1 binding fluorescence, higher = more signal.
A short description of assay [6]: probe aWnt5a binding to arrayed compounds – biochemical, biotinylated probe, 635/667 nm fluorescence, primary screen (AID 1113).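 Further: score merges 667 nm fluorescence intensity with signal-to-noise per printed feature.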 As to conditions: small-molecule microarray, higher = more signal.
The nature of assay [7]: probe aShh binding to arrayed compounds – biochemical, biotinylated probe, 635/667 nm fluorescence, primary screen (AID 1114).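 Further: probe is biotin-labelled aShh protein from a stem cell growth factor screen; measures binding of labelled protein to compounds printed on the slide; score merges feature fluorescence at 667 nm with signal-to-noise.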 As to conditions: small-molecule microarray, higher = more signal.
Assay [8] is described as follows: probe aNog binding to arrayed compounds – biochemical, biotinylated probe, 635/667 nm fluorescence, primary screen (AID 1115).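 Further: probe is biotinylated aNog protein used at 0.15 µg/mL for 1 h at 4 C; z-score combines 667 nm fluorescence of each spot with its signal to noise.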 As to conditions: small-molecule microarray, higher = more signal.
In assay [9] the target is Torsin-1A-interacting protein 1 (Homo sapiens) (UniProt Q5JTV8). Put plainly: compound microarray binding of lysate hLAP1 – cell lysate, small-molecule microarray, COS7 lysate, 635/667 nm fluorescence, primary screen (AID 1116). The conditions noted are these: 635 nm fluorescence, higher = more signal.
Chain of Torsin-1A-interacting protein 1 (Homo sapiens) (Q5JTV8 whole entry, looked up): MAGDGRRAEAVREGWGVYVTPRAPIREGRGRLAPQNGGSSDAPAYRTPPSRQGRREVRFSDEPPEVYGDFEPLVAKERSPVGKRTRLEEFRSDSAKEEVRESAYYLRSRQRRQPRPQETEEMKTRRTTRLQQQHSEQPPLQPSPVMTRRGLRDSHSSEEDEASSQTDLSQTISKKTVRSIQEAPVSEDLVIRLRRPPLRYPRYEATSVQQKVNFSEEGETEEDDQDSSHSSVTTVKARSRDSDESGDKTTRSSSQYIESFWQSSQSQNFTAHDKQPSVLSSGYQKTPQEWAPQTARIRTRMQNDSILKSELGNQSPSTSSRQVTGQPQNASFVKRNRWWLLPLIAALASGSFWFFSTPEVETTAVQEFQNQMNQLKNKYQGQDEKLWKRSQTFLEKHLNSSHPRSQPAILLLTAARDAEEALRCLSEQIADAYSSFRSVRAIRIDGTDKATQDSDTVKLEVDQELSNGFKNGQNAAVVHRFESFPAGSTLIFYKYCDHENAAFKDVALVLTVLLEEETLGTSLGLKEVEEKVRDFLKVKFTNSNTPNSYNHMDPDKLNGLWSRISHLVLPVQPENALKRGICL
For assay [10], the target named is Alpha-bungarotoxin (Bungarus multicinctus) (UniProt P60615). Put plainly: compounds binding labelled alpha-BTX control protein – biochemical, small-molecule microarray, Alexa647 label, 635/667 nm fluorescence, artefact control for SMM control protein annotation, profiling panel (AID 1117). As to conditions: alpha-BTX-A647 binding fluorescence, higher = more signal.
Chain of Alpha-bungarotoxin (Bungarus multicinctus) (P60615 whole entry, looked up): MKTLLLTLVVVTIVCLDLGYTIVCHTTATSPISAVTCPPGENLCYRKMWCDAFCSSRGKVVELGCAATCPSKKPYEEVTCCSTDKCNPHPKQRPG

Assay [11] has as its target Albumin (Bos taurus) (UniProt P02769). Put plainly: compounds binding labelled BSA control protein – biochemical, small-molecule microarray, Alexa647 label, 635/667 nm fluorescence, artefact control for SMM control protein annotation, profiling panel (AID 1118).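 Further: score merges 667 nm emission intensity and signal-to-noise per printed compound spot.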 As to conditions: BSA-A647 binding, fluorescence 635 nm, higher = more signal.
Assay [12] can be described thus: probe aXIP binding to arrayed compounds – biochemical, NeuroSMM set, 635/667 nm fluorescence, primary screen (AID 1119).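 Further: probe is the protein aXip251-270 applied at 1 µg/mL to compound-printed slides; binding of probe to printed compounds measured as 667 nm fluorescence plus signal to noise.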 The conditions noted are these: small-molecule microarray, higher = more signal, called active from +8 up or from −8 down.
The nature of assay [13]: probe aNOTCH3 binding on compound microarray – biochemical, small-molecule microarray, 635/667 nm fluorescence, primary screen (AID 1120).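 Further: probe is a biotin-tagged antibody raised against NOTCH3 rather than NOTCH3 protein; score merges spot fluorescence near 667 nm with spot signal to noise.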 As to conditions: higher = more signal.
Assay [14] is described as follows: probe aNOTCH2 binding on compound microarray – biochemical, small-molecule microarray, 635/667 nm fluorescence, primary screen (AID 1121).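 Further: score merges feature fluorescence read at 667 nm with its signal to noise.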 As to conditions: higher = more signal.
Assay [15] addresses Carbonic anhydrase 2 (Homo sapiens) (UniProt P00918). Put plainly: compounds binding carbonic anhydrase 2 – biochemical, small-molecule microarray, Alexa647-labelled CAII, profiling panel (AID 1122). As to conditions: CAII-A647 binding fluorescence, higher = more signal.
Assay [16] is described as follows: COS7 lysate on small-molecule microarray, probe aHis, 635 nm (AID 1123).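 Further: z-score combines 667nm fluorescence intensity with signal-to-noise per printed compound spot.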 The conditions noted are these: COS7 cell lysate, fluorescence, higher = more signal.
A short description of assay [17]: probe aLAP1 signal on lysate-treated microarray – cell lysate, small-molecule microarray, COS7 lysate, primary screen (AID 1124).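 Further: lysate comes from COS7 cells expressing LAP1 and is applied at 0.3 µg/mL; score merges spot fluorescence near 667 nm with signal-to-noise over triplicate slides.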 The conditions noted are these: probe aLAP1, fluorescence, higher = more signal.
Assay [18] has as its system Sam68 (KHDRBS1). Put plainly: compounds binding KHDRBS1 protein – biochemical, small-molecule microarray, 635 nm fluorescence, primary screen (AID 1125).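 Further: score merges 667 nm channel intensity with signal to noise over triplicate slides.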 The conditions noted are these: higher = more signal.
The subject of assay [19] is Chordin-like protein 2 (CHRDL2). In words: compounds binding chordin-like 2 – biochemical, small-molecule microarray, 635 nm fluorescence, primary screen (AID 1126).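 Further: printed compound slides probed with Chrdl2 protein at 4 µg/mL for 1 h at 4 C; score merges 667 nm emission intensity with signal to noise over three replicate slides.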 The conditions noted are these: fluorescence 635 nm, higher = more signal.
Assay [20] has as its target Concanavalin-A (Canavalia ensiformis) (UniProt P02866). In words: compounds binding concanavalin A lectin – biochemical, small-molecule microarray, Alexa647 label, 635 nm, artefact control for SMM control protein annotation, primary screen (AID 1127).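 Further: z combines 667 nm emission intensity with signal-to-noise across three replicate slides.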 The conditions noted are these: ConA-A647 binding fluorescence, higher = more signal.

Activity calls are given as the source filed them.

Chain of Albumin (Bos taurus) (P02769 whole entry, looked up): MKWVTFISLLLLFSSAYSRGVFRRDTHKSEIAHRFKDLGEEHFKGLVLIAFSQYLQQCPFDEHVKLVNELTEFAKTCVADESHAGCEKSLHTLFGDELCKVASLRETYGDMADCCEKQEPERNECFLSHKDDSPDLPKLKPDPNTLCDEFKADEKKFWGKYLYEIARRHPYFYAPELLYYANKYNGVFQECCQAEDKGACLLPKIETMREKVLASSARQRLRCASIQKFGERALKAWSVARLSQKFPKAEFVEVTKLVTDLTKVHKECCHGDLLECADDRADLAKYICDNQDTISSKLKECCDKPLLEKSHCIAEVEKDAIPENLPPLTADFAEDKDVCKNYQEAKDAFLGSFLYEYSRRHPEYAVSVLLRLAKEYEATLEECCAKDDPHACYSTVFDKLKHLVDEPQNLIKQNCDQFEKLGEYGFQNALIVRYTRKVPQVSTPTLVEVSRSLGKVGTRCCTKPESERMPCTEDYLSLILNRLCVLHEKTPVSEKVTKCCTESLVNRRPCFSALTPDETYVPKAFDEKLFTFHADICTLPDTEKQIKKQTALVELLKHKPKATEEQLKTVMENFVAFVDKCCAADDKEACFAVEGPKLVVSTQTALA
Chain of Concanavalin-A (Canavalia ensiformis) (P02866 whole entry, looked up): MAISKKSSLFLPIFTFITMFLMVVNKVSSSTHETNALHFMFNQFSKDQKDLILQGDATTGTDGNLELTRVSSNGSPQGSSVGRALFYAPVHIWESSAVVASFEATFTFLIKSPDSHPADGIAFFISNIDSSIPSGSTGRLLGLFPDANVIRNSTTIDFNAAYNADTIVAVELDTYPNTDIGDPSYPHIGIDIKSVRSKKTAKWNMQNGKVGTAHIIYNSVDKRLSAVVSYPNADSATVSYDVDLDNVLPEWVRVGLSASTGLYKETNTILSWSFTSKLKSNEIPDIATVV

With `COc1ccc(OC[C@@H](CO)OC)cc1`, the composite z-score was 0.0047 in [1]; 0.178 in [3]; -0.584 in assay [4]; -0.671 in assay [5]; -0.244 in assay [6]; 0.0639 in [7]. In addition, the composite z-score in assay [8] was -0.0448; in [9] it was 0.551; in assay [10] it was 0.0276; in [11], -0.151; in assay [13] it was -0.0865; in assay [14], -0.118. Besides, the composite z-score in assay [15] is -0.148; in assay [16], -0.206; in [17] it was -0.295; in assay [18], 0.14; in assay [19], 0.175; in assay [20], 0.0261. In [2], this molecule returned a z-score of -0.719. In addition, the composite Z-score in assay [12] is 0.675 (inactive).
With `CCN1C(=O)[C@H]2[C@H]3[C@H](O)[C@H](O)CC(=NNC(=O)OCc4ccccc4)[C@H]3CC[C@H]2C1=O`, the composite z-score was 0.663 in [1]; 0.227 in [3]; -0.307 in assay [4]; -0.767 in assay [5]; -0.0459 in [6]; 0.0637 in [7]. Also, the composite z-score is -0.452 in [8]; 0.185 in assay [9]; 0.504 in assay [10]; 0.185 in assay [11]; 0.0145 in assay [13]; -0.129 in assay [14]. Also, the composite z-score in [15] was -0.0576; in assay [16] it was 0.0949; in assay [17] it was -0.198; in [18], -0.813; in assay [19], -0.0255; in [20] it was 0.514. The same molecule yielded a z-score in assay [2] of -0.0788. In addition, the composite Z-score in assay [12] is -0.431 (inactive).
As to `CC(C)=CCCC(C)=CCON=C1C[C@@H](O)[C@@H](O)[C@@H]2[C@@H]3C(=O)N(Cc4ccc5c(c4)OCO5)C(=O)[C@@H]3CC[C@H]12`, the composite z-score in assay [1] was 1.38; in assay [3] it was 0.546; in assay [4], -0.588; in [5], -1.11; in assay [6] it was -0.0346; in assay [7], -0.2. Also, the composite z-score is -0.28 in assay [8]; 0.142 in [9]; 0.168 in [10]; 0.0686 in [11]; 0.0568 in [13]; 0.428 in assay [14]. Also, the composite z-score was 0.389 in assay [15]; 1.17 in [16]; 0.206 in assay [17]; 0.945 in assay [18]; 0.957 in assay [19]; -0.0491 in assay [20]. The molecule also gave a z-score in assay [2] of -1.45. For the same molecule, the composite Z-score in assay [12] was -0.16 (inactive).
On to `CCCNC(=O)OC[C@H]1O[C@H](CCON=C2c3cc(OC)ccc3O[C@H](c3cccc(OC)c3)[C@H]2O)C=C[C@@H]1Oc1ccc(OC)cc1`, for which the composite z-score is 0.523 in assay [1]; 0.322 in [3]; 0.571 in assay [4]; 0.0967 in assay [5]; -0.187 in [6]; -0.0035 in [7]. The composite z-score is -0.239 in assay [8]; 1.28 in [9]; 1.2 in assay [10]; 0.491 in [11]; 0.219 in assay [13]; 0.0889 in [14]. Also, the composite z-score is 0.137 in assay [15]; 1.24 in assay [16]; 0.812 in assay [17]; 0.956 in [18]; 0.366 in assay [19]; 0.493 in assay [20]. In assay [2], this molecule came in with a z-score of -3.02. For the same molecule, the composite Z-score in assay [12] was 3.22 (inactive).
`CCOC(=O)[C@H](Cc1ccccc1)NC(=O)CCC1CC(OC(=O)NCc2cccc3ccccc23)CC2(CCCC(COC(=O)NCCOc3ccccc3)O2)O1` (stereo not given in full): the composite z-score was 1.35 in assay [1]; 0.628 in assay [3]; 0.653 in [4]; -0.378 in assay [5]; -0.176 in assay [6]; -0.493 in [7]. The composite z-score is -0.347 in [8]; 0.166 in assay [9]; 0.594 in assay [10]; 0.0423 in [11]; -0.16 in [13]; -0.0859 in [14]. For the same molecule, the composite z-score in assay [15] was 0.391; in [16], 1.05; in assay [17] it was 0.132; in [18], 1.24; in assay [19] it was 0.439; in assay [20], 1.12. The molecule also came in with a z-score in [2] of -0.795. Moreover, the composite Z-score in assay [12] is 0.19 (inactive).
